Assay results from PubChem BioAssay (NCI).
Where “and” joins values, the source holds several entries; their conditions need not be identical. Equal entries are not always repeated. The panel holds about 79,000 compounds, 15% with a hit somewhere; the sample as a whole holds those more often. Some structures have more than one record in an assay (separate samples or runs), and their calls can disagree. Calls of active or inactive are those of the source. No stated cut-off is given here; in the data, active means growth inhibition above about 70%; inactive means the rest.

Tests used:
[1] = NCI Yeast Anticancer Drug Screen. Data for the mec2-1 strain (AID 157); conditions: S. cerevisiae mec2-1 strain, stronger effect = higher value
Summary of the method: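 Mutant yeast (mec2-1) grown with compound; growth inhibition relative to vehicle control reported.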

[2] = NCI Yeast Anticancer Drug Screen. Data for the rad14 strain (AID 159);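 further: 0% = growth of vehicle-treated control cultures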; conditions: S. cerevisiae rad14 strain growth inhibition, stronger effect = higher value
Summary of the method: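 Screen for anticancer potential: a yeast strain altered in DNA damage repair is grown with compound, and reduced growth is quantified against vehicle controls.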

[3] = NCI Yeast Anticancer Drug Screen. Data for the sgs1 mgt1 strain (AID 161);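 further: 0% = growth of cultures given vehicle only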; conditions: S. cerevisiae sgs1 mgt1 strain, stronger effect = higher value
Summary of the method: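 Compounds are added to genetically altered yeast, and growth is compared with cultures given vehicle alone to give percent inhibition.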

[4] = NCI Yeast Anticancer Drug Screen. Data for the CLN2oe strain (AID 163);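 further: 0% = growth of vehicle-only control cultures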; conditions: S. cerevisiae CLN2oe strain, stronger effect = higher value
Summary of the method: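 Compounds are applied to yeast harbouring a defined cell-cycle control change; reduced growth compared with vehicle-treated controls gives the value.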

[5] = NCI Yeast Anticancer Drug Screen. Data for the cln2 rad14 strain (AID 165);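 further: 0% = growth equal to vehicle treated cultures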; conditions: S. cerevisiae cln2 rad14 strain, stronger effect = higher value
Summary of the method: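 Readout is yeast growth inhibition versus vehicle-treated controls, using a strain with cln2 and rad14 alterations exposed to compound.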

[6] = NCI Yeast Anticancer Drug Screen. Data for the bub3 strain (AID 167); conditions: S. cerevisiae bub3 mutant strain, stronger effect = higher value
Summary of the method: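 Screening used yeast with an engineered genetic alteration affecting cell cycle control. Compound-exposed cultures were compared with vehicle cultures, and reduced growth was taken as inhibition.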

[7] = NCI Yeast Anticancer Drug Screen. Data for the wt2 strain (AID 169);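 further: 0% = growth of vehicle-treated yeast cultures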; conditions: S. cerevisiae wt2 strain growth inhibition, stronger effect = higher value
Summary of the method: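 Against vehicle-treated controls, the growth of yeast exposed to each compound was compared, and the inhibition was recorded.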

[8] = NCI Yeast Anticancer Drug Screen. Data for the sgs1 strain (AID 173);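 further: 0% = growth of vehicle-only control cultures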; conditions: S. cerevisiae sgs1 mutant, stronger effect = higher value
Summary of the method: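 Each compound was added to cultures of the altered yeast strain. Growth was recorded, and inhibition was derived by comparison with vehicle controls.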

[9] = NCI Yeast Anticancer Drug Screen. Data for the mlh1 rad18 strain (AID 175); conditions: S. cerevisiae mlh1 rad18 strain growth inhibition, stronger effect = higher value
Summary of the method: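 Genetically defined yeast (DNA repair-deficient) exposed to compounds; growth inhibition determined relative to vehicle.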

[10] = NCI Yeast Anticancer Drug Screen. Data for the rad18 strain (AID 177); conditions: S. cerevisiae rad18 mutant growth inhibition, stronger effect = higher value
Summary of the method: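 Vehicle-treated cultures served as the baseline for scoring compound-induced growth inhibition in DNA-repair-mutant yeast.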

[11] = NCI Yeast Anticancer Drug Screen. Data for the rad52 strain (AID 147);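 further: 0% = growth of vehicle-treated control cultures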; conditions: S. cerevisiae rad52 mutant growth inhibition, stronger effect = higher value
Summary of the method: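 The repair-mutant yeast strain was incubated with compounds, then growth was read and inhibition derived relative to vehicle.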

[12] = NCI Yeast Anticancer Drug Screen. Data for the wt1 strain (AID 149);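 further: 0% = growth of vehicle-treated wt1 cultures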; conditions: S. cerevisiae wt1 strain (SPY 50644) growth inhibition, stronger effect = higher value
Summary of the method: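 Using yeast strain wt1, compound-induced growth inhibition was determined against vehicle-treated cultures.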

[13] = NCI Yeast Anticancer Drug Screen. Data for the rad50EPP+ strain (AID 151);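 further: 0% = growth of vehicle-treated control cultures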; conditions: S. cerevisiae rad50 mutant strain, stronger effect = higher value
Summary of the method: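 Vehicle-normalised growth inhibition; rad50EPP+ yeast strain, altered in DNA damage repair, compound-treated.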

[14] = NCI Yeast Anticancer Drug Screen. Data for the mgt1 strain (AID 153); conditions: S. cerevisiae mgt1 mutant growth inhibition, stronger effect = higher value
Summary of the method: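 Vehicle-normalized growth inhibition is determined in mgt1 yeast, a strain selected for a defined alteration in DNA repair or cell cycle control.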

[15] = NCI Yeast Anticancer Drug Screen. Data for the rad50 strain (AID 155);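 further: 0% = growth of vehicle-only cultures of the same strain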; conditions: S. cerevisiae rad50 strain growth inhibition, stronger effect = higher value
Summary of the method: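 Relative growth inhibition (compound vs vehicle) was measured in yeast with a defined repair-gene alteration.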

[16] = at 5.0 µM (retest, dose inferred, filed as 0.5)
[17] = at 50.0 µM (retest, dose inferred, filed as 5.0)

Measured: growth inhibition

COc1ccc(C2C3=C(COC3=O)OC(C)(C)Oc3cc4c(cc32)OCO4)cc1OC (centres undefined)
active: [1]; at 50.0 µM 96.1% | [1]; at 100.0 µM 95% | [2]; at 100.0 µM 91% | [3]; at 50.0 µM 96.7% | [4]; at 100.0 µM 90% | [5]; at 50.0 µM 91.6% | [6]; [17] 86% | [6]; at 50.0 µM 96.3% | [6]; at 100.0 µM 88% | [7]; at 100.0 µM 90% | [8]; at 100.0 µM 94% | [9]; [17] 96% | [9]; at 50.0 µM 97.5% | [10]; at 100.0 µM 94%
inactive: [1]; [16] 9% | [1]; at 11.0 µM 33% | [1]; at 33.0 µM 58% | [1]; [17] 65% | [2]; at 1.2 µM 11% | [2]; at 3.7 µM 5% | [2]; at 11.0 µM 5% | [2]; at 33.0 µM 30% | [3]; [16] -9% | [3]; [17] 50% | [4]; at 1.2 µM 11% | [4]; at 3.7 µM 17% | [4]; at 11.0 µM 10% | [4]; at 33.0 µM 18% | [5]; [16] -1% | [5]; [17] 57% | [6]; at 1.2 µM -47% | [6]; at 3.7 µM -56% | [6]; [16] -9% | [6]; at 11.0 µM -33% | [6]; at 33.0 µM 24% | [7]; at 1.2 µM 5% | [7]; at 3.7 µM 2% | [7]; at 11.0 µM 8% | [7]; at 33.0 µM 26% | [8]; at 1.2 µM 37% | [8]; at 3.7 µM 23% | [8]; at 11.0 µM 27% | [8]; at 33.0 µM 61% | [9]; [16] -1% | [10]; at 1.2 µM -4% | [10]; at 3.7 µM 5% | [10]; at 11.0 µM 7% | [10]; at 33.0 µM 41%

CCCCC/C(=C(\C#N)C(=O)OCC)c1ccccc1
inactive: [11]; at 1.2 µM -2% | [11]; at 3.7 µM -1% | [11]; at 11.0 µM 1% | [11]; at 33.0 µM 7% | [11]; at 100.0 µM 9% | [12]; at 1.2 µM -2% | [12]; at 3.7 µM -2% | [12]; at 11.0 µM -1% | [12]; at 33.0 µM -4% | [12]; at 100.0 µM -4% | [13]; at 1.2 µM 3% | [13]; at 3.7 µM 3% | [13]; at 11.0 µM 13% | [13]; at 33.0 µM 26% | [14]; at 1.2 µM -3% | [14]; at 3.7 µM -2% | [14]; at 11.0 µM -3% | [14]; at 33.0 µM -2% | [14]; at 100.0 µM 7% | [15]; at 1.2 µM -1% | [15]; at 3.7 µM -1% | [15]; [16] 7% | [15]; at 11.0 µM 4% | [15]; at 33.0 µM 7% | [15]; [17] -4% | [15]; at 50.0 µM -7% | [15]; at 100.0 µM -6% | [1]; at 1.2 µM -7% | [1]; at 3.7 µM -5% | [1]; [16] -5% | [1]; at 11.0 µM -3% | [1]; at 33.0 µM 0% | [1]; [17] -4% | [1]; at 50.0 µM 28.4% | [1]; at 100.0 µM 6% | [2]; at 1.2 µM -1% | [2]; at 3.7 µM -2% | [2]; at 11.0 µM 1% | [2]; at 33.0 µM 8% | [2]; at 100.0 µM 5% | [3]; [16] -1% | [3]; [17] 33% | [3]; at 50.0 µM 36.5% | [4]; at 1.2 µM -2% | [4]; at 3.7 µM -5% | [4]; at 11.0 µM -5% | [4]; at 33.0 µM -4% | [4]; at 100.0 µM 4% | [5]; [16] -7% | [5]; [17] 13% | [5]; at 50.0 µM -99% | [6]; at 1.2 µM 0% | [6]; at 3.7 µM 2% | [6]; [16] 1% | [6]; at 11.0 µM 6% | [6]; at 33.0 µM 11% | [6]; [17] 7% | [6]; at 50.0 µM 52.4% | [6]; at 100.0 µM 14% | [7]; at 1.2 µM -3% | [7]; at 3.7 µM -4% | [7]; at 11.0 µM -3% | [7]; at 33.0 µM -3% | [7]; at 100.0 µM 1% | [8]; at 1.2 µM -1% | [8]; at 3.7 µM 2% | [8]; at 11.0 µM 2% | [8]; at 33.0 µM 8% | [8]; at 100.0 µM 17% | [9]; [16] -6% | [9]; [17] 64% | [9]; at 50.0 µM 44.4% | [10]; at 1.2 µM 1% | [10]; at 3.7 µM 3% | [10]; at 11.0 µM 2% | [10]; at 33.0 µM 8% | [10]; at 100.0 µM 14%
active: [13]; at 100.0 µM 78%

O=C(O)c1ccc(N2C(=O)C=CC2=O)cc1
30% (inactive) and 72.7% (active): [15]; at 50.0 µM
active: [11]; at 100.0 µM 74% | [15]; at 100.0 µM 80% | [10]; at 100.0 µM 72%
inactive: [11]; at 1.2 µM 1% | [11]; at 3.7 µM 7% | [11]; at 11.0 µM 8% | [11]; at 33.0 µM 27% | [12]; at 1.2 µM -3% | [12]; at 3.7 µM -2% | [12]; at 11.0 µM 1% | [12]; at 33.0 µM 10% | [12]; at 100.0 µM 53% | [13]; at 1.2 µM 2% | [13]; at 3.7 µM 5% | [13]; at 11.0 µM 8% | [13]; at 33.0 µM 22% | [13]; at 100.0 µM 40% | [14]; at 1.2 µM 1% | [14]; at 3.7 µM 1% | [14]; at 11.0 µM 3% | [14]; at 33.0 µM 18% | [14]; at 100.0 µM 62% | [15]; at 1.2 µM 3% | [15]; at 3.7 µM 11% | [15]; [16] -8% and 7% | [15]; at 11.0 µM 14% | [15]; at 33.0 µM 33% | [15]; [17] 44% and 25% | [1]; at 1.2 µM -7% | [1]; at 3.7 µM -4% | [1]; [16] 5% and 7% | [1]; at 11.0 µM 0% | [1]; at 33.0 µM 21% | [1]; [17] 15% and 24% | [1]; at 50.0 µM 17.6% and 32.5% | [1]; at 100.0 µM 56% | [2]; at 1.2 µM -3% | [2]; at 3.7 µM -6% | [2]; at 11.0 µM 3% | [2]; at 33.0 µM 12% | [2]; at 100.0 µM 38% | [3]; [16] 9% and 8% | [3]; [17] 56% and 22% | [3]; at 50.0 µM 11.9% and 59.4% | [4]; at 1.2 µM 1% | [4]; at 3.7 µM 4% | [4]; at 11.0 µM 6% | [4]; at 33.0 µM 18% | [4]; at 100.0 µM 39% | [5]; [16] -35% and 5% | [5]; [17] -2% and 6% | [5]; at 50.0 µM 43.3% and 26.8% | [6]; at 1.2 µM -7% | [6]; at 3.7 µM -23% | [6]; [16] -13% and -1% | [6]; at 11.0 µM -3% | [6]; at 33.0 µM 4% | [6]; [17] 10% and -10% | [6]; at 50.0 µM -2.9% and -0.2% | [6]; at 100.0 µM 39% | [7]; at 1.2 µM -2% | [7]; at 3.7 µM -1% | [7]; at 11.0 µM 5% | [7]; at 33.0 µM 22% | [7]; at 100.0 µM 68% | [8]; at 1.2 µM 0% | [8]; at 3.7 µM 4% | [8]; at 11.0 µM 14% | [8]; at 33.0 µM 31% | [8]; at 100.0 µM 67% | [9]; [16] -6% and 4% | [9]; [17] 41% and 20% | [9]; at 50.0 µM 20.1% and 27.3% | [10]; at 1.2 µM 1% | [10]; at 3.7 µM 3% | [10]; at 11.0 µM 4% | [10]; at 33.0 µM 22%
